Compound activity (PubChem BioAssay)
This is one part of a sample in which hits are shown more often than they occur.
miR-122 inh: miR-122 suppressors via Renilla sensor increase, primary screen, cell-based, Huh7 psiCHECK-miR122, Renilla luciferase, single point | AID 623901, 2012 | activation, % at 12.5 µM | hit rate 0.14% among 340,000 | 48 h;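 active means mean activation of 30% or more, with every replicate also reaching 30%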;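 further: higher luciferase signal means stronger suppression of miR-122 activity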
Numbers stand for hits; – = inactive.

SMILES | miR-122 inh
COc1ccc(NC(=O)N(C)C[C@@H]2Oc3cc(C#CCC(C)C)ccc3S(=O)(=O)N([C@@H](C)CO)C[C@@H]2C)cc1 | 43
CN1C(=O)c2cc(NS(=O)(=O)c3ccc(Cl)cc3)ccc2OC[C@H]2O[C@H](CC(=O)N3CCc4ccccc4C3)CC[C@@H]21 | 33
O=C(OCn1ncc(Cl)c(Cl)c1=O)c1ccccc1Cl | 61
Cc1ccc(OCC(O)Cn2c(=N)n(Cc3ccccc3)c3ccccc32)cc1 (stereo not drawn) | 90
C[C@H]1CN([C@@H](C)CO)C(=O)c2cc(-c3cncnc3)cnc2O[C@@H]1CN(C)Cc1ccccc1 | –
C[C@@H]1CN([C@@H](C)CO)C(=O)c2cc(-c3ccncc3)cnc2O[C@H]1CN(C)C(=O)c1ccccc1F | –
Cc1ccc(Nc2nc(C(=O)NCc3ccco3)cs2)cc1 | –
CC(C)C#Cc1ccc2c(c1)O[C@H](CN(C)Cc1ccncc1)[C@@H](C)CN([C@H](C)CO)S2(=O)=O | –
CCCNC(=O)Nc1ccc2c(c1)OC[C@@H](C)N(C)C[C@@H](C)[C@H](OC)CN(C)C2=O | –
CC(C)C#Cc1ccc2c(c1)O[C@@H](CN(C)Cc1ccncc1)[C@H](C)CN([C@H](C)CO)S2(=O)=O | –
CCC(=O)N(C)C[C@H]1Oc2cc(-c3cccnc3)ccc2S(=O)(=O)N([C@@H](C)CO)C[C@@H]1C | –
C[C@@H]1CN([C@@H](C)CO)C(=O)c2cccc(NC(=O)c3ccncc3)c2O[C@@H]1CN(C)C | –
Nc1cccc2nc3ccccc3cc12 | 51
COc1ccccc1-c1ccc2c(c1)O[C@H](CN(C)S(=O)(=O)c1ccc(C)cc1)[C@@H](C)CN([C@@H](C)CO)S2(=O)=O | –
C[C@H](CO)N1C[C@H](C)[C@H](CN(C)S(=O)(=O)c2cn(C)cn2)Oc2ncc(-c3cccc(C(F)(F)F)c3)cc2C1=O | –
COCC(=O)N(C)C[C@H]1Oc2ncc(/C=C/c3ccccc3)cc2C(=O)N([C@@H](C)CO)C[C@@H]1C | –
C[C@H]1CN([C@@H](C)CO)S(=O)(=O)c2ccc(C#CC(C)(C)O)cc2O[C@H]1CN(C)C(=O)C1CCC1 | –
C[C@H](CO)N1C[C@H](C)[C@@H](CN(C)S(C)(=O)=O)Oc2cc(C#Cc3ccccc3)ccc2S1(=O)=O | –
CCC(=O)N(C)C[C@H]1Oc2cc(C#Cc3cccnc3)ccc2S(=O)(=O)N([C@@H](C)CO)C[C@@H]1C | –
CO[C@H]1CN(C)C(=O)c2cc(NS(=O)(=O)CC(F)(F)F)ccc2OC[C@H](C)N(C)C[C@@H]1C | –
COc1cccc(C#Cc2ccc3c(c2)O[C@H](CN(C)C(=O)CN2CCOCC2)[C@H](C)CN([C@H](C)CO)S3(=O)=O)c1 | –
COCC#Cc1cnc2c(c1)C(=O)N([C@H](C)CO)C[C@@H](C)[C@H](CN(C)C(=O)Cc1ccccc1)O2 | –
CO[C@H]1CN(C)C(=O)c2cc(NC(=O)c3ccc(F)cc3)ccc2OC[C@H](C)N(C)C[C@@H]1C | –
COc1cccc(CNC(=O)C[C@H]2CC[C@@H]3[C@@H](COc4ccc(NC(C)=O)cc4C(=O)N3C)O2)c1 | 53
C[C@@H]1CN([C@@H](C)CO)C(=O)c2cc(C#CC3CCCC3)cnc2O[C@H]1CN(C)C(=O)C1CCC1 | –
SMILES | miR-122 inh
C[C@H]1CN([C@@H](C)CO)S(=O)(=O)c2ccc(-c3ccccc3)cc2O[C@@H]1CN(C)Cc1cncnc1 | –
C[C@@H]1CN([C@@H](C)CO)C(=O)c2cc(NC(=O)Nc3ccccc3)ccc2O[C@@H]1CN(C)Cc1ccc(C(=O)Nc2ccccc2N)cc1 | –
CCCNC(=O)Nc1ccc2c(c1)OC[C@H](C)N(C)C[C@@H](C)[C@@H](OC)CN(C)C2=O | –
C[C@@H]1CN([C@H](C)CO)C(=O)c2cc(C#Cc3ccc(F)cc3)cnc2O[C@H]1CN(C)CC1CCOCC1 | –
C[C@H](CO)N1C[C@H](C)[C@H](CN(C)C(=O)c2ccccn2)Oc2ncc(-c3cccc(F)c3)cc2C1=O | –
C[C@H](O)C#Cc1ccc2c(c1)O[C@@H](CN(C)Cc1ccc(-c3ccccc3)cc1)[C@H](C)CN([C@H](C)CO)S2(=O)=O | 45
C[C@@H](O)C#Cc1ccc2c(c1)O[C@@H](CN(C)C(=O)c1ccncc1)[C@@H](C)CN([C@@H](C)CO)S2(=O)=O | –
C[C@@H]1CN([C@H](C)CO)S(=O)(=O)c2ccc(-c3ccccc3)cc2O[C@H]1CN(C)Cc1cccnc1 | –
CC#CCCCC(=O)Nc1ccccc1C(=O)O | 32
CCC(=O)N(C)C[C@H]1Oc2cc(C#Cc3ccccc3)ccc2S(=O)(=O)N([C@H](C)CO)C[C@H]1C | 56
C[C@H](CO)N1C[C@H](C)[C@@H](CN(C)C(=O)Nc2cc(F)ccc2F)Oc2cc(-c3ccc(C#N)cc3)ccc2S1(=O)=O | –
C=CCNC(=S)NNC(=O)c1cccn(Cc2ccc(Cl)c(Cl)c2)c1=O | 71
CCC(=O)Nc1ccc2c(c1)C(=O)N(C)C[C@@H](OC)[C@H](C)CN(Cc1ccccc1OC)[C@H](C)CO2 | –
COc1ccc(C(=O)Nc2ccc3c(c2)OC[C@@H](C)N(C)C[C@H](C)[C@@H](OC)CN(C)C3=O)cc1 | –
Cc1noc(C)c1NC(=O)N(C)C[C@H]1Oc2ncc(C#CCC(C)C)cc2C(=O)N([C@@H](C)CO)C[C@@H]1C | –
CO[C@@H]1CN(C)C(=O)c2ccc(NS(=O)(=O)c3ccc(C)cc3)cc2OC[C@@H](C)N(C)C[C@@H]1C | –
COc1ccccc1-c1cnc2c(c1)C(=O)N([C@H](C)CO)C[C@H](C)[C@@H](CN(C)Cc1ccccc1)O2 | –
C[C@H]1CN([C@@H](C)CO)C(=O)c2cccc(NC(=O)Nc3ccccc3)c2O[C@@H]1CN(C)Cc1ccc(C(=O)Nc2ccccc2N)cc1 | –
Cc1oc(-c2ccc(Cl)cc2)nc1CN1CCCC(C(=O)NCc2ccco2)C1 (stereo not drawn) | 39
C[C@@H]1CN([C@@H](C)CO)S(=O)(=O)c2ccc(C#C[C@@H](C)O)cc2O[C@@H]1CN(C)C(=O)c1ccncc1 | –
COc1cccc(NC(=O)N(C)C[C@@H]2Oc3cc(-c4cccc(C(=O)N(C)C)c4)ccc3S(=O)(=O)N([C@H](C)CO)C[C@H]2C)c1 | –
C[C@@H]1CN([C@@H](C)CO)S(=O)(=O)c2ccc(C#C[C@@H](C)O)cc2O[C@H]1CN(C)Cc1cccnc1 | –
C[C@H](CO)N1C[C@H](C)[C@H](CN(C)C(=O)C2CC2)Oc2ncc(-c3cccnc3)cc2C1=O | –
CO[C@H]1CN(C)C(=O)c2cc(NC(=O)c3ccc(F)cc3)ccc2OC[C@@H](C)N(C)C[C@H]1C | –
O=C(C1CCOCC1)N1[C@H](CO)[C@H]2c3ccccc3NC[C@H]21 | 42
SMILES | miR-122 inh
N#CC1=C(N)Oc2c(ccc3cccnc23)C1c1ccccc1 (stereo not drawn) | 64
C[C@H](CO)N1C[C@H](C)[C@@H](CN(C)C(=O)Nc2ccccc2F)Oc2ncc(-c3cccc(F)c3)cc2C1=O | –
CCCNC(=O)N(C)C[C@@H]1Oc2cc(-c3ccccc3)ccc2S(=O)(=O)N([C@H](C)CO)C[C@@H]1C | –
C[C@H](CO)N1C[C@H](C)[C@H](CN(C)Cc2ccccn2)Oc2cc(-c3ccncc3)ccc2S1(=O)=O | –
Cc1ccc(-c2cnc3c(c2)C(=O)N([C@@H](C)CO)C[C@@H](C)[C@H](CN(C)C(=O)Cc2ccncc2)O3)cc1 | –
CCCN(C)C[C@H]1Oc2cc(C#Cc3ccccc3F)ccc2S(=O)(=O)N([C@@H](C)CO)C[C@H]1C | –
C[C@@H]1CN([C@H](C)CO)C(=O)c2cc(-c3cccc(F)c3)cnc2O[C@H]1CN(C)S(C)(=O)=O | –
